# Experimental data taken from ChEMBL document CHEMBL4513216, “Probing the Open Global Health Chemical Diversity Library for Multistage-Active Starting Points for Next-Generation Antimalarials” (ACS Infect Dis, 2020).
# In all, about 69,000 compounds went through this assay and about 8,600 (12%) showed an effect of 50% or more. This excerpt belongs to a sample that is enriched for strong results.
# Tested on: Plasmodium berghei
# Assay: Screen against P. berghei liver stage (PbLuc), transformed with Luciferase, at 10uM
# Type: functional, HepG2
# Settings: tested at 10 uM
row,Structure (SMILES),INHIBITION
1,CC(C)c1nn(C)c(N(C)C)c1CNC(C)c1ccccc1F (stereo unspecified),15.5%
2,CC(C)N1CC[C@H]2[C@H](C[C@@H](Cn3cncn3)N2c2nccs2)C1,0.71%
3,Cc1nnc(CNC(=O)C2CSCCC(=O)N2)o1 (stereo unspecified),-5.22%
4,O=C(c1cc[nH]n1)N1CC[C@@H]2CN(Cc3ccncc3)S(=O)(=O)[C@@H]2CC1,26.5%
5,Cc1nn(CCO)cc1CN1CCCN(C2CCCC2)CC1,12.8%
6,CN1CC2(CCN(c3ncnc4c3CCNC4)CC2)OC1=O,49.5%
7,c1cc2occc2c(N2CCCC(c3nncn3C3CC3)C2)n1 (stereo unspecified),57.5%
8,CN(Cc1noc(C(C)(C)C)n1)Cc1ccccc1N1CCCCC1,90.4%
9,O=C(c1cscn1)N1CC[C@@H]2[C@@H]1CCN2CC1CCOCC1,-41%
10,CN(C)[C@@H]1CCN(C(=O)Cc2ccc(F)cc2)[C@H]1Cc1ccncc1,15.9%
11,O=C1CC[C@H]2[C@H](CCN2c2ncc(F)cn2)N1c1ccccc1,49.4%
12,CS(=O)(=O)N[C@@H]1CCO[C@]2(CCN(C(=O)c3cscn3)C2)C1,35.7%
13,CCn1c(CN(C)C)nnc1C1CCN(Cc2cccc(F)c2F)CC1,25%
14,c1ccc(CN2CCc3nnc(CN4CCCCC4)n3CC2)nc1,-2.84%
15,Cn1ncc2c(=O)[nH]c(CN3CCCC3Cc3ccccc3)nc21 (stereo unspecified),24%
16,O=C(Nc1cnccn1)[C@@H]1COC[C@H]2CN(C3CCC3)C[C@H]21,24.9%
17,Cc1cccc(CN2Cc3[nH]nc(COCCO)c3C2)n1,29%
18,O=C(CN1C=Nc2ccccc2S1(=O)=O)NCCc1cccs1,53.8%
19,COCc1nc(CNc2cc(C)on2)cs1,51.7%
20,CN(Cc1ccco1)C[C@H]1OC[C@@H]2CCN(Cc3cccs3)C[C@@H]21,25.4%
21,CS(=O)(=O)c1ccc2c(c1)N(C(=O)Cc1cccc(F)c1)CCC2,30.9%
22,CC(C)(C)c1cc(CN2C[C@@H]3CC[C@H]2CN(Cc2ccccn2)C3)n[nH]1,-2.73%

row,Structure (SMILES),INHIBITION
1,Cc1c(C(=O)N2CCOCC2)nnn1-c1ccc2ncccc2c1,-29.7%
2,Cc1nc(N2CCCC2)nc2c1CCN(C(=O)CC1CCCC1)CC2,-10.3%
3,COc1ccccc1N1CCC(CNS(=O)(=O)c2cccc(C#N)c2)C1 (stereo unspecified),-4.94%
4,Cc1nc(CN(C)c2cc(N3CCCC3CO)ncn2)cs1 (stereo unspecified),22.1%
5,CN1CCC(Cc2noc(-c3cccc4c3OCC4)n2)CC1,34.5%
6,COc1ccc(CN2CCCn3cnc(COCC4CC4)c3C2)cc1,42.6%
7,COC(=O)N1CCN(Cc2ccccc2C(C)(C)C#N)CC1,39.2%
8,CCn1cnnc1CNC(=O)N(C)Cc1ccc2c(c1)OCCO2,30.2%
9,CC(C)C(CNC(=O)NCc1cc[nH]n1)N1CCOCC1 (stereo unspecified),-1.6%
10,CC(C)NC(=O)C1CN(Cc2ccsc2)Cc2ccnn2C1 (stereo unspecified),37.9%
11,COC(=O)c1ccn(CC(=O)Nc2nn(CC3CC3)c3ccccc23)n1,32.3%
12,O=C(NCc1cccnc1)[C@H]1CC[C@@H]2[C@@H](CCN2c2ncccn2)O1,74.2%
13,COCCNC(=O)Cn1c(-c2ccc(Cl)cc2)nc(C)c(CCO)c1=O,2.29%
14,CCN(CC)C(=O)Cn1c(-c2ccc(Cl)cc2)nc(C)c(CCO)c1=O,-21.8%
15,Cc1cc(NC(=O)NCc2ccc(C)s2)no1,56.8%
16,Cc1noc(C)c1CC(=O)NCCc1cccs1,-26.9%
17,CN(C)Cc1nn(C)c2c1CN(C(=O)Nc1cccc(F)c1)C2,-36.2%
18,CCC(C)(COc1ncccc1Cl)NCC(=O)Nc1ccc(Br)cn1 (stereo unspecified),36.5%
19,Cc1cnn(CCCn2ncc(N3CCC(CN)C3)cc2=O)c1 (stereo unspecified),66.5%
20,COc1cccc(C(=O)N2CCc3c(nc(N)[nH]c3=O)C2)c1OC,-6.91%
21,Cc1ccc(NC(=O)N2CCCC(O)C2)c(Br)c1 (stereo unspecified),-86.5%
22,Cc1nnc2ccc(N3CCN(Cc4nccn4C)CC3)nn12,43.4%

row,Structure (SMILES),INHIBITION
1,CC(C)n1cc(S(=O)(=O)N2CCCC(N3CCCCC3)C2)cn1 (stereo unspecified),2.4%
2,Cc1csc(CN2CC[C@H]3C[C@H](C)O[C@@H]3C2)n1,15.4%
3,Cn1cc(CN2CCc3ncnc(N4CCCC4)c3CC2)cn1,30.5%
4,COCCOc1cccc(CNC(=O)CN2CCN(C)CC2C)c1 (stereo unspecified),17.883%
5,O=C(Cc1ccccn1)N1CCc2c(O)nc(-c3cnccn3)nc2C1,52%
6,COc1ccccc1C1(CNCc2cccc(C#N)c2)CCOCC1,20.9%
7,COc1c(C2CCCN2C(=O)c2cccnc2N(C)C)c(C)nn1C (stereo unspecified),23.4%
8,CN1CC(=O)N(c2ccccc2)CC12CCN(S(C)(=O)=O)C2 (stereo unspecified),42.7%
9,CC(NC(=O)OC(C)(C)C)c1nnc(S(=O)(=O)Cc2ccccc2Cl)o1 (stereo unspecified),21.5%
10,O=C(c1ccco1)N1C[C@@H]2OCCN(CCN3CCCC3)[C@@H]2C1,23.3%
11,CC(c1nnc(-c2cccs2)o1)N1CCn2c(nnc2C2CC2)C1 (stereo unspecified),51.5%
12,COc1ncccc1CNC1CCc2c(ccc(=O)n2CC2CC2)C1 (stereo unspecified),55.7%
13,CN(C)c1cc(C(=O)NCCc2nnc(-c3ccco3)[nH]2)ccn1,17.4%
14,Cc1cnc(C(=O)N2CC[C@H]3[C@@H]2CCC(=O)N3c2cccnc2)cn1,40.4%
15,Clc1cccc(N2CCC(NCc3ncc[nH]3)C2)c1 (stereo unspecified),34.1%
16,COCCCNc1ncc(-c2cccc(F)c2)c(-c2nccn2C)n1,13.7%
17,CCn1cc(C(=O)Nc2cc(C)ccc2C)cn1,3.04%
18,Cc1cc(-c2nn(C)c(Cl)c2CN2CCCCC(N)C2)no1 (stereo unspecified),48.5%
19,Cc1ccc(-c2cn[nH]c2C2CCCN(c3cnccn3)C2)cc1 (stereo unspecified),53.7%
20,COc1cccc(S(=O)(=O)N2CCCCC2CCN2CCOCC2)c1 (stereo unspecified),22.6%
21,O=C(CCc1cccs1)N1CCc2[nH]nc(COc3ccccc3)c2C1,36.7%
22,Cc1ccc2c(c1)C(NC1CC1)CC21CCNCC1 (stereo unspecified),42.1%

row,Structure (SMILES),INHIBITION
1,Cn1cc(N2CC3(CCN(C(=O)c4cccn4C)CC3)OCC2=O)cn1,73%
2,Cc1nc(C(Cc2ccsc2)NC(=O)CN2CCOCC2)sc1C (stereo unspecified),30.45%
3,O=C(CNC(=O)N1CCc2c([nH]c3ccc(Cl)cc23)C1)NC1CCCC1,-6.91%
4,O=C(NC1CCN(c2ncccn2)CC1)c1cc2c([nH]c1=O)CCC2,-46.5%
5,O=C(O)c1c[nH]c2cc(NS(=O)(=O)c3cc(F)ccc3Cl)ccc12,-31.8%
6,COCc1ccc(CNc2cnn(C(C)(C)C)c(=O)c2Cl)cc1,54.7%
7,CCNc1ncnc2c1CN(C1CCCNCC1)C(=O)CN2C (stereo unspecified),40%
8,COC(=O)CCNC(=O)c1nnn(-c2ccc(C)cc2)c1C1CC1,49.8%
9,Cc1c(C(=O)N2CCC2)nnn1-c1ccc2ncccc2c1,-24.8%
10,Cc1cnn(CC2CCCN2Cc2nc(C)c3ccccc3n2)c1 (stereo unspecified),53%
11,O=C(c1ccc(NC2CC2)nc1)N1CCCC(n2ccnc2)C1 (stereo unspecified),31.32%
12,O=S(=O)(c1ccccc1)N1CCOCC(Cc2cccnc2)C1 (stereo unspecified),9.05%
13,CN(C)c1cncc(C2CCN(CC(N)=O)CC2)n1,31.6%
14,O=C(Cn1ccnc1)N(CCO)CCSc1ccc(Cl)cc1,9.41%
15,CC1=CC[C@@H]2CN(C(=O)c3ccc(-c4nnn(C)n4)cc3)C[C@@H]2C1,35.8%
16,CC(C)Nc1ncnc2c1CCN(C(=O)c1ccc[nH]1)CC2,70.7%
17,c1ccc(CO[C@H]2CO[C@@]3(CCCN(Cc4cccnc4)C3)C2)nc1,-17.1%
18,Cn1cccc1C(=O)N1CCn2cc(CN3CCCC3)nc2C1,52%
19,O=C(NC1CCC1)C1=NOC2(CCN(Cc3ccco3)C2)C1 (stereo unspecified),64.9%
20,CNC(=O)NC(=O)CSc1ccc2c(c1)CCC2,54.3%
21,Clc1cccc(C(CNCc2ccccn2)N2CCOCC2)c1 (stereo unspecified),53.9%
22,CC(C)c1ocnc1C(=O)NC(c1nnc2n1CCNCC2)C(C)C (stereo unspecified),65.5%

row,Structure (SMILES),INHIBITION
1,Cc1cccc2ncn(C(C)Cn3cccn3)c(=O)c12 (stereo unspecified),31.7%
2,COCCN1C(=O)CO[C@H]2CN(Cc3ccccc3Cl)C[C@@H]21,63.4%
3,O=C1CN(C(=O)C2CCC3(CC2)CNC(=O)c2ccccc2O3)CCN1 (stereo unspecified),43.6%
4,CC(=O)N1CCC2(CC1)CCN(C(=O)c1cccc(C(F)(F)F)c1)C2,55.5%
5,CCCn1cnnc1CNC1CCCC1,9.91%
6,NC(=O)C1CN(C(=O)Nc2ccccc2N2CCCCCC2)CCO1 (stereo unspecified),-22.7%
7,Cc1noc2nc(C3CCN(Cc4ccncc4)CC3)cc(C(F)F)c12,44.9%
8,CCCOc1ccc(C(=O)N2CCN3CCNC(=O)C3C2)cc1Cl (stereo unspecified),18.7%
9,CCn1ncc2[nH]c(-c3cc(OC)c(OC)cc3OC)nc21,26.5%
10,OCC1(CNC2CCc3cc4c(cc32)OCCO4)CC1 (stereo unspecified),-122%
11,CCc1ncc2c(n1)CN(c1cc(NCCO)nc(N)n1)C2,-63.2%
12,CS(=O)(=O)N1C[C@H]2CNC[C@@]2(C(=O)NCCCc2ccccc2)C1,73.5%
13,Cc1cc(N)n(-c2ccc3nnc(C)n3n2)n1,37.5%
14,CCc1nc2ccccc2n1C(CC)C(=O)N(C)CCc1noc(C)n1 (stereo unspecified),-4.12%
15,CSC1(CNC(=O)N(C)Cc2sccc2C)CCOCC1,43.4%
16,CC(Cc1ccco1)NC(=O)NCc1ncnn1C (stereo unspecified),86.2%
17,CN1CCCC(Cc2cncc(C(=O)NC3CC3)c2)C1 (stereo unspecified),8.72%
18,O=C(CNC(=O)c1ccoc1)NCCOc1ccc2c(c1)CCC2,-112%
